From PubChem BioAssay (NCI)
“And” between values parts separate entries of the source, which are not always exact repeats. Identical values can stand only once. Compounds without any hit were thinned out: in the full panel of roughly 83,000, 20% have a hit.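 Step 1: grow cells in 96-well plates. Step 2: add test compound at a single concentration. Step 3: incubate 48 h. Step 4: record percent growth.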 The source made the active and inactive calls. How the source made its calls: active means growth percent below 10; inactive means the rest.

The compounds below were run on HL-60(TB) leukemia (assay: NCI-60 one-dose screen, 48 h (100 = growth as untreated, 0 = no growth, -100 = all killed)). Settings: 10 µM unless noted.
With `COc1ccc(-c2nsc3c2NC(=O)CC3c2cccc(Cl)c2)cc1` (centres undefined) the growth was -19.2% (active). With `c1ccc(-c2ccc3ccccc3c2)cc1` the growth was 109% (inactive). `N#CC(C#N)N=Nc1ccc(Br)cc1` was tested, and the growth was -10.7% (active). In the case of `O=C(/C=C/c1c(-c2ccccc2)[nH]c2ccccc12)S(=O)(=O)c1ccccc1`, the growth was -22.1% (active). In the case of `COc1ccc(-c2nc(N)ncc2Oc2ccccc2OC)c(O)c1`, the growth was -21.8% (active). In the case of `CCCCCCC(O)(c1ccc(F)cc1)C(CN1CCOCC1)c1ccccc1` (centres undefined), the growth was 30.8% (inactive). In the case of `O=C(Nc1ccc(-n2ccc3c(NC(=O)c4ccccc4)nccc32)cc1)Nc1cccc(C(F)(F)F)c1`, the growth was 63.8% (inactive). `COc1ccc(/C=C/C(=O)C(=O)/C=C/c2ccc(OC)c(OC)c2)cc1OC` was tested, and the growth was 35.4% (inactive). `CN(C)c1ccc(/C=C(\C#N)c2ccccc2)cc1` was tested, and the growth was -9.62% (active) and 16% (inactive) and 9.8% (active). With `CCOc1ccccc1/C=N\N=C\c1ccccc1O` the growth was 30.6% (inactive). `O=CC(O)C(O)C(O)CO` (centres undefined) was tested, and the growth was 130% (inactive) and 91.5% (inactive). `N#C/C(=C\c1ccc2ccccc2c1)c1cc2ccccc2[nH]1` was tested, and the growth was 10.5% (inactive). With `COc1ccc(C(=O)c2cc(OC)c(OC)c(OC)c2)cc1/C=C/C(=O)c1ccc(OC)c(OC)c1` the growth was 19.1% (inactive). In the case of `N=C(N)c1ccc(-c2ccc(-c3ccco3)o2)cc1`, the growth was 16.6% (inactive). With `CN1C(=O)N(C)C2C1NN=c1s/c(=C\c3c[nH]c4ccccc34)c(=O)n12` (centres undefined) the growth was -34.1% (active). In the case of `CCCCCCCCCCCCCCCCCCOc1ccccc1CC(=O)OCCC[N+](C)(C)C`, the growth was 9.1% (active). For `CCOc1ccc2nc(-c3cccc(OCC(=O)NC(C)C)c3)nc(Nc3ccc(-c4cn[nH]c4)cc3)c2c1`, the growth was 2.3% (active). With `C=CCn1c(SCC(=O)Nc2ccc(C(=O)/C=C/c3cc(OC)c(OC)c(OC)c3)cc2)nnc1-c1cc(-c2ccc(S(C)(=O)=O)cc2)nc2ccccc12` the growth was 69.8% (inactive). For `COc1cc2cc(Oc3ccc(NC(=O)Nc4ccc(Cl)c(Cl)c4)cc3)c(C)nc2cc1OCCN1CCOCC1`, the growth was 97.9% (inactive). `COc1ccc(/C=C2\CCCC3=C2N=C2SC(C)=CN2C3c2ccc(OC)cc2)cc1` (centres undefined) was tested, and the growth was 76.2% (inactive). In the case of `c1ccc2c(c1)oc1c3c(ccc12)NCCC3`, the growth was 91.8% (inactive). With `Cc1cc(C)c2c(c1)N(C)c1ncnc(-n3cnc4cc(C)ccc43)c1CC2C` (centres undefined) the growth was 11.1% (inactive). In the case of `CCC1=C[C@@H]2C[C@]3(C(=O)OC)c4[nH]c5ccccc5c4CC[N@+](CC(=O)Nc4cc5c(cc4OC)N(C)[C@H]4[C@@](O)(C(=O)OC)[C@H](OC(C)=O)[C@]6(CC)C=CCN7CC[C@]54[C@@H]76)(C2)[C@H]13`, the growth was 116% (inactive). With `CCOC(=O)C1=C(N)Oc2cc(OC)ccc2C1c1ccc(F)c(F)c1` (centres undefined) the growth was -9% (active). For `COc1ccc(Cn2cc3c(c2-c2ccccc2)CCc2cncnc2-3)cc1`, the growth was 15.2% (inactive). For `NNC(=O)c1ccc(C(=O)NN)cc1`, the growth was 124% (inactive). `CC1(C)c2[nH]c3ccccc3c2C[C@]2(C)[C@H]3CC=C4[C@@H]5C[C@@](C)(C(N)=O)CC[C@]5(C)CC[C@@]4(C)[C@]3(C)CC[C@@H]12` was tested, and the growth was 55.8% (inactive). In the case of `COc1ccc2[nH]cc(C(c3cc(F)cc(F)c3)c3c[nH]c4ccc(OC)cc34)c2c1`, the growth was 131% (inactive). `CN(C)c1ccc(C(=N)c2ccc(N(C)C)cc2)cc1` was tested, and the growth was 12.3% (inactive) and 6.84% (active). `CCOc1ccc2nc3ccc(Cl)cc3nc2c1` was tested, and the growth was 63.7% (inactive). `Fc1ccc(-c2nnc(-c3c(-c4ccc(F)cc4)nc4ncccn34)o2)cc1` was tested, and the growth was 87.8% (inactive). In the case of `COc1cc2oc(-c3ccc(O)cc3)cc(=O)c2c(O)c1I`, the growth was 99% (inactive). In the case of `Cn1cc(-c2csc(-c3cn(C(=O)OC(C)(C)C)c4ccc(Br)cc34)n2)c2ccnc(Cl)c21`, the growth was 115% (inactive). `COC(=O)/C=C\C(=O)OC` was tested, and the growth was 90.5% (inactive). For `Cc1ccc2nc(C)c(-c3nnc(SCc4ccc(C#N)cc4)o3)n2c1`, the growth was 111% (inactive). `CCCCN(CCCC)CCCNc1c2c(nc3ccc(Cl)cc13)CCCC2` was tested, and the growth was 89% (inactive). In the case of `C[N+](C)(C)c1ncnc2nc[nH]c12`, the growth was 91.8% (inactive). In the case of `C=CCSc1nc2ccccc2cc1/C=N/O`, the growth was 92.1% (inactive). With `CCc1ccccc1-n1c(-c2ccc(Cl)cc2)cc(-c2ccc(Cl)cc2)c(C#N)c1=O` the growth was 82.7% (inactive).
